Consider 16 molecules from PubChem BioAssay (NCATS).

A short description of experiment [1]: qHTS profiling for inhibitors of Plasmodium falciparum proliferation (AID 504749). Also: nearly all actives have a fitted effect of over 60% in size.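 As to activity, negative = inhibition: 0% = DMSO vehicle and full inhibition = artemisinin control.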 Conditions: P. falciparum in erythrocytes, SYBR Green DNA, 72 h. A digest of the protocol: (§1)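 Fluorescence of SYBR Green-bound parasite DNA, read at 485/535 nm, served as the growth measure. Infected erythrocytes were cultured with compound 72 h; artemisinin (0.29 uM) and DMSO wells defined the normalization range.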
Background: qHTS replaces the single test concentration by a dilution series.

Experiment [2] relates to 3D7. The description is as above. Conditions: P. falciparum in erythrocytes, SYBR Green DNA, 72 h; series mostly up to 28.7 µM. Put shortly: as §1
Experiment [3] concerns 7G8. The description is as above. Conditions: P. falciparum in erythrocytes, SYBR Green DNA, 72 h; series mostly up to 28.7 µM. Put shortly: as §1
Experiment [4] has as its system AA1029. The experiment is described as above. Conditions: P. falciparum in erythrocytes, SYBR Green DNA, 72 h; series mostly up to 28.7 µM. Put shortly: as §1
The subject of experiment [5] is AS120. Described as above. Conditions: P. falciparum in erythrocytes, SYBR Green DNA, 72 h; series mostly up to 28.7 µM. A digest of the protocol:
as §1

The test system of experiment [6] is ATS189. The description is as above. Conditions: P. falciparum in erythrocytes, SYBR Green DNA, 72 h; series mostly up to 28.7 µM. Put shortly: as §1
The subject of experiment [7] is ATS95. The experiment is described as above. Conditions: P. falciparum in erythrocytes, SYBR Green DNA, 72 h; series mostly up to 28.7 µM. Put shortly: as §1
Experiment [8] relates to C2A. The description is as above. The settings on record: P. falciparum in erythrocytes, SYBR Green DNA, 72 h; series mostly up to 28.7 µM. A digest of the protocol: as §1
Experiment [9] concerns CP185. Described as above. The settings on record: P. falciparum in erythrocytes, SYBR Green DNA, 72 h; series mostly up to 28.7 µM. Put shortly:
as §1

In experiment [10] the test system is CP191. The experiment is described as above. Conditions: P. falciparum in erythrocytes, SYBR Green DNA, 72 h; series mostly up to 28.7 µM. Put shortly: as §1
Experiment [11] relates to CP192. The experiment is described as above. The settings on record: P. falciparum in erythrocytes, SYBR Green DNA, 72 h; series mostly up to 28.7 µM. Put shortly:
as §1

Experiment [12] has as its system CP194. Described as above. Conditions: P. falciparum in erythrocytes, SYBR Green DNA, 72 h; series mostly up to 28.7 µM. Put shortly: as §1
Experiment [13] has as its system CP201. Described as above. Conditions: P. falciparum in erythrocytes, SYBR Green DNA, 72 h; series mostly up to 28.7 µM. A digest of the protocol:
as §1

The test system of experiment [14] is CP203. The experiment is described as above. The settings on record: P. falciparum in erythrocytes, SYBR Green DNA, 72 h; series mostly up to 28.7 µM. A digest of the protocol:
as §1

Experiment [15] concerns CP211. The description is as above. Conditions: P. falciparum in erythrocytes, SYBR Green DNA, 72 h; series mostly up to 28.7 µM. A digest of the protocol: as §1
Experiment [16] relates to CP215. Described as above. The settings on record: P. falciparum in erythrocytes, SYBR Green DNA, 72 h; series mostly up to 28.7 µM. A digest of the protocol: as §1
Setting [17] is: at 12.8 µM (top of the series), parasite line A.
[18] abbreviates: at 12.8 µM (top of the series), parasite line B.
Where [19] appears, read: at 28.7 µM (top of the series), parasite line A.
The mark [20] stands for this setting: at 28.7 µM (top of the series), parasite line B.

Results filed as inconclusive are left out. A number with no mark means an inactive call. Active and inactive are the calls of the source. Calls follow the shape of the dose curve; as a rule, active = well fitted inhibition curve with a large enough effect; inconclusive = small, poorly fitted or top-dose-only effect; inactive = flat fitted curve, though single readings scatter.
Potency is read from the fitted curve at half-maximal effect.

For `CCc1cccc(CC)c1NC(=O)CN(CC(=O)O)CC(=O)O`, the activity, negative = inhibition in experiment [1] (setting [17]) is 1.37%; in [1] (setting [18]), 6.7%.

On to `CN/C(=C\[N+](=O)[O-])NCCSCc1csc(CN(C)C)n1`, for which the activity, negative = inhibition in experiment [1] (setting [17]) was 4.23%; in experiment [1] (setting [18]) it was 7.76%.

On to `Nc1ccncc1N`, for which the activity, negative = inhibition in experiment [1] (setting [19]) is 9.9%; in experiment [1] (setting [20]) it was 5.99%. The Potency entry in experiment [2], in experiment [3], in [4], in experiment [5], in experiment [6] and in [7] was “inactive” each time. Besides, the Potency result in experiment [8], in experiment [9], in experiment [14] and in experiment [16] was “inactive” each time. Besides, the molecule was classed as inactive in experiment [10], in [11], in experiment [12], in [13] and in [15].

As for `COc1ccc(Cc2cnc(N)nc2N)cc1OC`, the Potency in experiment [1] (parasite line A) was 3.55 µM (active); in experiment [1] (parasite line B), 8.91 µM (active); in [2], 7.08 µM (active). Also, the Potency result in [3], in experiment [4], in experiment [5], in experiment [6], in experiment [7] and in experiment [8] was “inactive” in each case. In addition, the Potency entry in [9], in [14] and in [16] was “inactive” throughout. For the same molecule, the result in experiment [10], in experiment [11], in [12], in experiment [13] and in experiment [15] was inactive.

For the molecule `CCOC(=O)c1cccnc1`, the results for the activity, negative = inhibition in [1] (setting [19]) and in experiment [1] (setting [20]) were 7.9% and 13.9%, respectively. For the same molecule, the Potency result in experiment [2], in [3], in experiment [4], in experiment [5], in experiment [6] and in [7] was “inactive” each time. Further, the Potency result in [8], in experiment [9], in experiment [14] and in [16] was “inactive” in each case. For the same molecule, the outcome in experiment [10], in experiment [11], in [12], in experiment [13] and in experiment [15] was inactive.

Consider `CCCC(O)C(CC)CO` (stereo not given), for which the activity, negative = inhibition in [1] (setting [19]) is 12.2%; in [1] (setting [20]) it was 6.77%. The Potency result in experiment [2], in experiment [3], in [4], in experiment [5], in experiment [6] and in experiment [7] was “inactive” in each case. In addition, the Potency entry in [8], in [9], in [14] and in [16] was “inactive” each time. The result in experiment [10], in experiment [11], in experiment [12], in [13] and in experiment [15] was inactive.

`COC(=O)c1ccccc1C(=O)c1ccc(OCCN2CCCCC2)cc1`: the activity, negative = inhibition in experiment [1] (setting [19]) is 9.58%; in experiment [1] (setting [20]), 5.94%. Also, the Potency entry in [2], in experiment [3], in experiment [4], in experiment [5], in experiment [6] and in experiment [7] was “inactive” in each case. Moreover, the Potency entry in experiment [8], in experiment [9], in [14] and in experiment [16] was “inactive” in each case. Further, the molecule was classed as inactive in [10], in [11], in experiment [12], in experiment [13] and in experiment [15].

With `O=C(O)c1ccc[n+]([O-])c1`, the activity, negative = inhibition is -4.83% in experiment [1] (setting [19]) and 10.2% in experiment [1] (setting [20]). The Potency result in [2], in [3], in experiment [4], in [5], in [6] and in [7] was “inactive” each time. Besides, the Potency entry in experiment [8], in [9], in [14] and in experiment [16] was “inactive” throughout. Moreover, the molecule was called inactive in experiment [10], in experiment [11], in experiment [12], in [13] and in [15].

Consider `CCS(=O)(=O)CCn1c([N+](=O)[O-])cnc1C`, for which the activity, negative = inhibition in experiment [1] (setting [17]) was -2.71%; in experiment [1] (setting [18]), -11.1%. Also, the Potency entry in [2], in experiment [3], in experiment [4], in experiment [5], in experiment [6] and in experiment [7] was “inactive” throughout. Moreover, the Potency result in experiment [8], in experiment [9], in experiment [14] and in experiment [16] was “inactive” in each case. The molecule was called inactive in experiment [10], in [11], in [12], in [13] and in experiment [15].

With `O=C(NCCCN1CCOCC1)c1ccc(Cl)cc1`, the results for the activity, negative = inhibition in experiment [1] (setting [19]) and in [1] (setting [20]) were 6.41% and 5.99%, respectively. Besides, the Potency result in experiment [2], in experiment [3], in experiment [4], in experiment [5], in experiment [6] and in experiment [7] was “inactive” each time. For the same molecule, the Potency result in experiment [8], in experiment [9], in experiment [14] and in experiment [16] was “inactive” in each case. Also, the molecule was classed as inactive in [10], in experiment [11], in experiment [12], in experiment [13] and in experiment [15].

As to `O=C(OOC(=O)c1ccccc1)c1ccccc1`, the activity, negative = inhibition in experiment [1] (setting [19]) is -10.4%; in experiment [1] (setting [20]) it was 7.71%. Moreover, the Potency result in experiment [2], in experiment [3], in experiment [4], in experiment [5], in experiment [6] and in [7] was “inactive” each time. Further, the Potency entry in [8], in [9], in experiment [14] and in experiment [16] was “inactive” each time. The outcome in experiment [10], in experiment [11], in experiment [12], in experiment [13] and in [15] was inactive.

With `Cc1ncc(CO)c(CN)c1O`, the activity, negative = inhibition in [1] (setting [19]) is 7.32%; in experiment [1] (setting [20]), 18.3%. Moreover, the Potency result in experiment [2], in [3], in experiment [4], in [5], in experiment [6] and in experiment [7] was “inactive” in each case. In addition, the Potency result in experiment [8] and in experiment [9] was “inactive” each time. For the same molecule, the outcome in experiment [10], in [11], in experiment [12], in experiment [13] and in experiment [15] was inactive.

Take `C=CCNC(N)=S`: the activity, negative = inhibition is 5.67% in experiment [1] (setting [19]) and -1.15% in experiment [1] (setting [20]). Besides, the Potency result in experiment [2], in experiment [3], in experiment [4], in experiment [5], in experiment [6] and in [7] was “inactive” throughout. Moreover, the Potency result in experiment [8], in experiment [9], in [14] and in experiment [16] was “inactive” each time. Further, the molecule was called inactive in experiment [10], in experiment [11], in experiment [12], in [13] and in experiment [15].

Take `CCCCC1(COC(=O)CCC(=O)O)C(=O)N(c2ccccc2)N(c2ccccc2)C1=O`: the activity, negative = inhibition was 7.36% in [1] (setting [17]) and 2.05% in experiment [1] (setting [18]). Further, the Potency entry in experiment [2], in [3], in experiment [4], in experiment [5], in experiment [6] and in [7] was “inactive” in each case. Besides, the Potency result in [8], in [9], in [14] and in experiment [16] was “inactive” throughout. Besides, the molecule was called inactive in [10], in experiment [11], in [12], in experiment [13] and in [15].

`CCN(CC)C(=O)c1cccc(C)c1`: the activity, negative = inhibition is 7.82% in [1] (setting [19]) and 6.22% in [1] (setting [20]). Also, the Potency entry in experiment [2], in experiment [3], in experiment [4], in experiment [5], in [6] and in [7] was “inactive” throughout. Further, the Potency entry in experiment [8], in experiment [9], in experiment [14] and in [16] was “inactive” in each case. The outcome in [10], in experiment [11], in [12], in [13] and in experiment [15] was inactive.

`C=CCSCC1Nc2cc(Cl)c(S(N)(=O)=O)cc2S(=O)(=O)N1` (stereo not given): the activity, negative = inhibition in [1] (setting [19]) was 8.77%; in [1] (setting [20]), 13.6%. Also, the Potency result in [2], in [3], in experiment [4], in [5], in [6] and in [7] was “inactive” each time. For the same molecule, the Potency result in experiment [8], in experiment [9], in experiment [14] and in experiment [16] was “inactive” in each case. For the same molecule, the call in experiment [10], in experiment [11], in experiment [12], in experiment [13] and in experiment [15] was inactive.
